# HT1080 IDH1KD tx = kills HT-1080 cells with IDH1 knockdown. Potency, µM (doses to about 46.1 µM), without a hit: top-dose activity, negative = toxicity, hits mostly cytotoxic. HT-1080 IDH1 knockdown viability, ATP luminescence, 48 h. actives 2% (n = 360,000);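 also: potency is read from the fitted curve at half-maximal effect; 0% = DMSO wells and -100% = cell-free medium wells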
#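 After a 2 h attachment period, IDH1KD HT-1080 cells took pin-transferred compound for 48 h at 37 °C; ATP-based luminescence after 10 min room-temperature reagent incubation reported viability.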
# TDP1 cell noCPT = qHTS for Inhibitors of human tyrosyl-DNA phosphodiesterase 1 (TDP1): qHTS in cells in absence of CPT; AID 686978, 2013; actives 15% (n = 420,000); DT40 Tdp1-/- hTDP1 cells, no CPT, ATP luminescence, 48 h; Potency, µM (top dose mostly 46.2 µM), without a hit: top-dose activity change, negative = growth inhibition, hits mostly inhibitors; also: potency is read from the fitted curve at half-maximal effect; nearly all actives have a fitted effect of over 55% in size
#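 Growth kinetics read by CellTiter-Glo luminescence after ≥48 hr at 37 °C. Cells: DT40 Tdp1-/- stably carrying human TDP1, 400 per well, compound exposure in the absence of CPT (DMSO vehicle).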
# uPA generation = blocks generation of uPA at the cell surface. cell surface uPA generation assay, qHTS. Potency, µM (titrated, usually from 38.3 µM), without a hit: at the highest dose activity change, negative = inhibition, usual class: inhibitors. actives 0.31% (n = 330,000). AID 540303; active = well fitted inhibition curve with a large enough effect; inconclusive = small, poorly fitted or top-dose-only effect; inactive = no such curve, though single readings can be large or run the other way; tested in mouse RAW 264.7 cells; also: potency is read from the fitted curve at half-maximal effect; nearly all actives have a fitted effect of over 55% in size
# TDP1 cell CPT = DT40-hTDP1 cell growth loss with CPT. AID 686979. actives 12% (n = 420,000). Potency, µM (highest dose often 46.2 µM), inactives show top-dose activity change, negative = growth inhibition, hits mostly inhibitors. chicken DT40 Tdp1-/-;hTDP1 cells + 20 nM CPT, ATP luminescence, 48 h; also: potency is read from the fitted curve at half-maximal effect; nearly all actives have a fitted effect of over 55% in size
#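 Cell growth measured by CellTiter-Glo luminescence after a minimum 48 h, 37 C compound exposure with 20 nM CPT in Tdp1-knockout DT40 cells stably expressing hTDP1, seeded 400/well; qHTS titration format.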
# IL1B secr inh = blocks inflammasome-driven IL-1 beta release; THP-1 LPS/ATP IL-1B secretion, AlphaLISA, 16 h; active compounds read low; actives 4.7% (n = 360,000); activity change, % at 57.5 µM; in the data active = activity change below about -50%; inconclusive = mostly about -30% to -49%
#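 Secreted IL-1B measured by AlphaLISA bead assay after 16 h compound exposure of THP-1 cells; compounds (final up to 57.5 uM) added 1 h before LPS (250 ng/mL) and ATP (1.25 mM) stimulation; lower signal means less secretion.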
# HT1080NT lethal = kills 2HG-producing HT-1080-NT fibrosarcoma cells | HT-1080-NT fibrosarcoma viability, CellTiter-Glo ATP luminescence, 48 h | Potency, µM (series often up to 46.1 µM), without a hit: at the top dose activity, negative = less viability, usual class: cytotoxic | actives 1.6% (n = 360,000);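 also: NT is the 2HG producing partner of a matched IDH1 knockdown line; potency is read from the fitted curve at half-maximal effect; 0% = DMSO-treated cells and -100% = media-only wells without cells; nearly all actives have a fitted effect of over 55% in size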
#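 HT-1080-NT; 750 cells/well; 5% FBS RPMI; 48 h compound, 37 degrees C; CellTiter-Glo luminescence; curve fitting and curve-class assignment.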
# The depositor's hits bear a star; i = inactive; ? = inconclusive; . = no result given; [ ] = dose if it differs, or a comment. Most compounds without a hit are left out; they make up all but 19% or so of the library. Unless noted, calls follow the shape of the dose curve; as a rule, active = well fitted curve in the direction sought with a large enough effect; inconclusive = small, poorly fitted or top-dose-only effect, or another doubt; inactive = no such curve, though single readings can be large; an effect the other way counts as inactive or inconclusive. Unless noted, % is scaled to controls: 0 for no effect and ±100 for the full control effect.
SMILES,HT1080 IDH1KD tx,TDP1 cell noCPT,uPA generation,TDP1 cell CPT,IL1B secr inh,HT1080NT lethal
CCc1ccc(/C=C/C(=O)c2cc(Br)ccc(=O)c2O)cc1,?,5.17µM*,-13.4%,3.26µM*,-1.5,20.6µM*
O=C(c1ccccc1Cl)N1CCCCC1CCN1CCCCC1 (stereo not drawn),.,-5.6%,.,-20.5%,.,.
CCCSc1ncc(Cl)c(C(=O)Nc2ccc(S(=O)(=O)N3CCCCC3C)cc2)n1 (stereo not drawn),.,8.2µM*,.,?,.,.
CCC(C(=O)OCC(=O)NCc1ccc2c(c1)OCO2)c1ccccc1 (stereo not drawn),-4.3%,15.9%,12.7%,-11.4%,14.2,7.4%
Cc1ccc(S(=O)(=O)N(CC(=O)N2CCc3ccccc3C2)c2ccc(C)c(C)c2)cc1,.,18.4µM*,.,16.4µM*,.,.
CCNC(=O)NCCCOc1cccc(CN2CCCCC2)c1,.,-6.3%,.,-17.8%,.,.
COc1cc2c(NC3CCN(C)CC3)nc(N3CCCN(C)CC3)nc2cc1OCCCCC(N)=O,5.5%,-12.3%,.,8.2%,.,23.1%
O/N=C/c1ccc2cccc(OCc3ccccc3)c2n1,-1.9%,-1.7%,7.5%,-3.9%,18.7,-4.2%
O=S(=O)(NCCC1=CCCCC1)c1cccc(S(=O)(=O)N2CCOCC2)c1,?,5.8µM*,4.7%,5.17µM*,31.7,-26.2%
Cc1ccc(N2C(=O)C(CC(=O)Nc3ccc(F)cc3)N(Cc3ccc4c(c3)OCO4)C2=O)cc1 (stereo not drawn),.,16.4µM*,.,?,.,.
COc1ccc(-c2coc3cc(OC(C)=O)cc(OC(C)=O)c3c2=O)cc1,.,10.5%,.,9.4%,.,.
Cc1ccccc1-n1nc(C)c(N=O)c1N,-7.0%,1.3%,-8.0%,4.2%,-8.2,8.4%
C=CCNC(=O)NC(=O)CN1C(=O)NC(c2ccccc2)(c2ccccc2)C1=O,-6.1%,?,1.4%,?,13.3,-2.2%
COC(=O)Cc1ccc(NC(=S)NCCO)cc1,0.4%,-2.5%,2.1%,2.8%,14.0,16.7%
COc1ccc(NC(=O)C2=CC(c3ccc(C)cc3)=NS(=O)(=O)N2C)cc1,-0.8%,23.1µM*,4.1%,16.4µM*,1.5,-2.1%
Cc1ccccc1CNC(=O)c1ccc(CSc2nc3cccnc3n2Cc2ccccc2)cc1,.,13µM*,.,?,.,.
COc1ccc(S(=O)(=O)N2CCC(C(=O)NCCC(=O)NCc3cccnc3)CC2)cc1,-3.3%,?,.,-1.7%,-5.6,-5.9%
CC(=O)c1ccc(NC(=O)N2CCN(c3cccc(Cl)c3)CC2)cc1,6.9%,11.6µM*,1.2%,11.6µM*,-15.1,10.6%
COc1cc2c(cc1OC)CN(C(=O)c1cc3ccccc3oc1=O)CC2,16.4µM*,11.6µM*,-5.8%,10.3µM*,12.1,?
COc1ccc2c(c1)c1c(c(=O)n(-c3ccccc3C)c(=O)n1CC(=O)NCc1ccc(C)cc1)n2C,.,13µM*,.,20.6µM*,.,.
O=C(c1ccc2ncsc2c1)N1CCN(c2nc3ccccc3s2)CC1,7.1%,14.6µM*,-5.5%,?,i,?
CN(C)C(=O)c1ccc(-c2ccc3ncnc(NC4CC4)c3c2)cc1,.,?,.,-6.8%,.,.
CCCCOc1ccc(C(=O)Nc2cc(C)c(OCC(=O)N3CCOCC3)c(C)c2)cc1,-19.7%,?,-5.0%,?,-7.2,-11.4%
CCC1CCCCN1S(=O)(=O)c1ccc(NC(=O)c2nc(SC)ncc2Cl)cc1 (stereo not drawn),.,23.1µM*,.,20.6µM*,.,.
CC1CCc2c(sc3nc(SCC(=O)NCc4ccco4)nc(N)c23)C1 (stereo not drawn),?,13µM*,-6.7%,18.4µM*,-1.3,?
SMILES,HT1080 IDH1KD tx,TDP1 cell noCPT,uPA generation,TDP1 cell CPT,IL1B secr inh,HT1080NT lethal
O=c1c(Br)c(N2CCCC2)cnn1-c1ccccc1,0.4%,-3.7%,-4.1%,-3.4%,-8.6,10.7%
CS(=O)(=O)c1ncc(Cl)c(C(=O)Nc2ccc(N3CCOCC3)cc2)n1,1.58µM*,1.12µM*,?,1.16µM*,-102.2*,3.55µM*
Cc1nc([N+](=O)[O-])cn1CC(=O)c1ccc(Br)cc1,9.5%,-26.2%,-2.0%,-12.2%,13.6,11.5%
COCCC(=O)N1CCCC(C(=O)c2ccccc2SC)C1 (stereo not drawn),5.7%,-38.9%,-1.0%,-26.0%,31.3,9.7%
CC1CCn2c(nc3cc(C(=O)NCCc4ccccc4)ccc32)C1 (stereo not drawn),.,?,.,-27.1%,.,.
CCOC(=O)c1sc(NC(=O)CN2CC(C)OC(C)C2)nc1C (stereo not drawn),-0.6%,-1.7%,5.0%,-0.1%,37.8,2.6%
COC(=O)c1cc2nc(-c3ccc(C)cc3)cc(C(F)(F)F)n2n1,17.4%,-1.3%,4.3%,-1.5%,13.5,3.1%
COc1cccc(N2CCN(C(=O)c3cccn3-c3nnc(N4CCCCC4)s3)CC2)c1,.,?,.,14.6µM*,.,.
CCC1CN(CC(=O)N(C)Cc2nc3ccccc3[nH]2)Cc2cc(OC)ccc2O1 (stereo not drawn),.,-19.5%,.,-9.7%[9.04 µM],.,.
CNCCN(C)c1nc(-c2cccs2)nc2ccccc12,?,22.4µM*,.,?,.,?
O=C(Nc1cc(S(=O)(=O)N2CCCC2)ccc1Cl)c1ccncc1,6.7%,?,8.2%,0.6%,2.8,14.6%
CCN1CCN(c2cc(C)c3cc(NC(=S)NCc4cccs4)ccc3n2)CC1,-1.0%,20.6µM*,?,?,-1.6,-8.6%
CCSc1ncc(Cl)c(C(=O)N(Cc2ccccc2Cl)C2CCS(=O)(=O)C2)n1 (stereo not drawn),.,14.6µM*,.,18.4µM*,.,.
N#CC1=C(N)N2C(=C(C#N)C13CCN(Cc1ccccc1)CC3)Nc1ccccc12,-18.8%,-27.8%,.,-29.9%,9.7,-0.8%
Cc1ccc(C(C(=O)NC2CCCC2)N(C(=O)Cc2cccs2)c2cccc(C)c2C)o1 (stereo not drawn),-23.8%,16.4µM*,1.4%,20.6µM*,9.5,-5.6%
CCOc1ccc(C2=NC(c3ccc(OC)cc3)=Nc3ccc(Cl)cc3N2)cc1,.,20.6µM*,.,?,.,.
COc1ccc(-c2csc(Nc3ccc(S(N)(=O)=O)cc3)n2)cc1OC,-5.5%,?,-0.7%,?,-64.1*,3.0%
O=C(OCc1ccccc1)C1=NNC2C(=O)N(Cc3ccccc3)C(=O)C12 (stereo not drawn),13.7%,-20.6%,-0.3%,0.2%,29.6,0.0%

# Source: PubChem BioAssay
